Screening results deposited in PubChem by several laboratories.
TIM10 inh = growth inhibitors of isogenic TIM10 control yeast, primary screen, counter-screen for tim10-1 yeast inhibitor project, luminescence, uHTS | S. cerevisiae TIM10 strain growth, BacTiter-Glo luminescence, 24 h | inhibition, % at 10 µM | hit rate 1.4% among 330,000 | AID 463195, 2010;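 active = inhibition of 40% or more at the single tested concentration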;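 also: wild-type TIM10 isogenic control strain grown at permissive 25 °C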
SKKanGAS inh = S. pyogenes SKKanGAS growth inhibitors in kanamycin, primary screen, streptokinase expression inhibitor project, SKKanGAS strain, BacTiter-Glo luminescence; 6 h; inhibition, % at 7.5 µM; hit rate 1.3% among 300,000; AID 1662, 2009;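 active = mean replicate score, as percent of positive control median, at least 50; inconclusive = mean below 50 but one replicate at or above 50; inactive = mean and every replicate below 50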;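 also: strain carries kanamycin resistance gene driven by streptokinase promoter and grows in 40 µg/ml kanamycin; loss of luminescence reflects streptokinase promoter inhibition or plain growth inhibition; 0% = median of DMSO wells and 100% = positive control at its reference dose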
Calb FLC = C. albicans growth inhibition with fluconazole, primary screen, CaCi-2 strain, Alamar Blue fluorescence | AID 1979, 2009 | hit rate 0.57% among 300,000 | growth inhibition, % (concentration not given with the values) | C. albicans CaCi-2 (fluconazole-resistant clinical isolate) + fluconazole, 48 h;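 active = growth inhibition above about 58% in most replicates, limit read from the data, passing the limit was not always enough; inconclusive = exactly half the replicates above a set limit; inactive = most replicates below a set limit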;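 also: all wells also contain fluconazole at 8 µg/ml as a sub-toxic cotreatment; 0% = median of DMSO wells and 100% = median of geldanamycin control wells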
tim23-1 inh = growth inhibitors of tim23-1 mutant yeast, primary screen, luminescence, uHTS | inhibition, % at 20 µM | hit rate 1.3% among 330,000 | S. cerevisiae tim23-1 growth, BacTiter-Glo luminescence, 24 h;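 active = growth inhibition of the mutant yeast at or above 50%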;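 also: temperature-sensitive mutant grown at 25 °C; plate controls were DMSO-treated mutant yeast for no effect and medium wells lacking yeast for full effect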
tim10-1 inh = growth inhibitors of tim10-1 mutant yeast, primary screen, luminescence, uHTS; S. cerevisiae tim10-1 ts strain growth, BacTiter-Glo, 24 h; inhibition, % at 20 µM; hit rate 2.2% among 330,000; AID 463190, 2010;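 active = inhibition of at least 40%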;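 also: mutant grown at 25 °C; 0% = DMSO wells with yeast and 100% = wells holding no yeast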
PfHsp90 set2 = growth inhibition of PfHsp90-expressing yeast, primary screen, antimalarial PfHsp90 inhibitor project, S. cerevisiae, BacTiter-Glo luminescence, single point, set 2 | BacTiter-Glo ATP, 48 h; yeast lacking PDR1 and PDR3 efflux regulators | inhibition, % at 9.4 µM | hit rate 0.32% among 310,000 | AID 504621, 2011;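 active = every replicate shows inhibition above about 80%, whatever the replicate mean, limit read from the data; inconclusive = mean inhibition reaches the set limit but some replicate falls short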;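 also: 0% = DMSO neutral controls and 100% = 20 µM radicicol positive controls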
tim10 confirm = growth inhibitors of wild-type TIM10 yeast, confirmation, counter-screen for tim10-1 synthetic lethality project, single concentration, luminescence, S. cerevisiae | hit rate 63% among 4,600 | inhibition, % at 10 µM | shares compounds with TIM10 inh | S. cerevisiae tim10 strain growth, BacTiter-Glo luminescence, 24 h;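 active = inhibition of yeast growth at or above a set limit in either of two replicates at 10 µM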;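 also: this counterscreen used the strain with wild-type TIM10; 0% = yeast with DMSO and 100% = medium wells lacking yeast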
* = called active by the depositor; ? = inconclusive; / = not tested or not shown. Hits are enriched below; roughly 4.7% of the tested compounds scored in any of these assays.

SMILES	TIM10 inh	SKKanGAS inh	Calb FLC	tim23-1 inh	tim10-1 inh	PfHsp90 set2	tim10 confirm
COC(=O)C1=C(C)N(c2ccccc2)C(=S)NC1c1ccccc1C(F)(F)F (stereo not drawn)	49.9*	9.8	22.1	35.8	36.7	10.6	16.4
CCOC(=O)c1ccc(Nc2nc(C(=O)OCC)nc3ccccc23)cc1	11.1	21.2	0.3	11.1	20.5	-6.6	/
Cc1onc(-c2c(Cl)cccc2Cl)c1C(=O)N1CCN(c2ccccc2)CC1	41.7*	2.3	?	18.8	19.7	11.9	-1.2
Cc1ccc(S(=O)(=O)N(CC(=O)NC2CCCCCC2)c2ccccc2F)cc1	40.4*	3.2	-4.1	8.5	16.1	-6.3	10.5
Cc1ccc2nc(N(CCCN(C)C)C(=O)c3ccc(S(=O)(=O)N4CCOCC4)cc3)sc2c1	4.6	?	-0.8	-5.9	-7.5	4.1	/
Cc1cccc(NC(=O)c2ccc(C)c(S(=O)(=O)N3CCCCC3)c2)n1	7.5	-7.3	-11.1	29.8	31.2	1.9	/
Cc1ccc(S(=O)(=O)NCC2(c3ccccc3)CCN(C)CC2)cc1	-3.6	2.7	3.7	5.3	13.1	8.6	/
CCC(=O)N(C1=C(NC)C(=O)c2ccccc2C1=O)C(C)C	19.8	-14.4	17.7	34.3	21.1	6.7	/
S=C(NCc1ccco1)Nc1cccc(Cl)c1Cl	41.2*	1.4	4.2	38.4	31.2	/	29.2
O=C(CSC1=NS(=O)(=O)c2cc(Cl)ccc2N1)c1ccc(Cl)cc1	-4.9	28.6	3.8	-5.5	-0.2	-24.8	/
Cc1ccc2c(c1)Cc1nc3ccccc3nc1-2	45.6*	14.6	-15.6	41.6	19.3	-64.2	51.4*
Cc1c(Cc2ccccc2)sc(NC(=O)c2ccco2)c1C(N)=O	50.6*	0.3	42.6	48.6	14.5	-48.9	51.3*
O=C(CSc1nnc(-c2cccs2)n1CC1CCCO1)c1cc2ccccc2o1 (stereo not drawn)	41.1*	6.0	-2.6	19.2	30.6	?	-26.2
CC(C)(C)CC(C)(C)NC(=O)Nc1cccc([N+](=O)[O-])c1	46.5*	16.6	10.2	49.8	39.2	-2.3	45.4*
CCC(=O)Nc1cccc(NC(=O)c2cc3ccccc3o2)c1	-3.1	-2.8	-1.9	-10.1	-16.4	2.9	/
Cc1cccc(OCCCCc2c(C)n[nH]c2C)c1	40.4*	-4.7	4.1	37.9	23.6	-3.1	38.8*
O=C(Oc1ccc(Cl)c2cccnc12)N1CCOCC1	-1.4	-0.6	-7.7	20.0	11.5	-9.1	/
COc1ccc(CNS(=O)(=O)c2ccc3c(c2)N(C(C)=O)CCO3)cc1	45.9*	3.8	11.0	9.8	17.9	17.8	0.6
CCn1c(-c2cc(-c3ccc(C)cc3)nc3ccccc23)n[nH]c1=S	41.6*	-9.7	41.8	49.1	33.4	-26.2	40.9*
O=C(CNc1ccc2ccccc2c1)N/N=C/c1ccc(OC(=O)/C=C/c2ccco2)cc1	40.5*	6.9	-1.4	9.7	29.0	-21.7	36.5*
CC(=O)c1cccc(NC(=O)c2nc(-c3ccccc3)oc2C)c1	17.0	-13.3	12.1	16.6	4.8	3.0	/
COc1ccccc1-c1cc(C(F)(F)F)nc(S(=O)(=O)CCCC(=O)NCc2ccc(F)cc2)n1	49.6*	-8.0	-21.7	8.7	38.1	/	14.4
COc1ccc(-c2ccc3c(c2)O/C(=C\c2ccsc2)C3=O)cn1	10.9	/	/	35.1	12.1	-10.5	/
S=C(NCC1CCCO1)N1CCc2ccccc2C1 (stereo not drawn)	-5.2	-9.3	-3.3	3.4	2.1	-35.6	/
Cc1ccc(/C=C2/NC(=O)N(Cc3ccccc3F)C2=O)s1	0.3	-6.6	-4.6	-19.0	12.9	14.1	/
CCOC(=O)N1CCN(C(=O)c2ccc3c(c2)N=C(CC)c2cc(C)ccc2S3)CC1	40.4*	9.1	-9.0	30.2	20.5	9.7	6.2
